SMN2 splice up: qHTS Assay for Enhancers of SMN2 Splice Variant Expression; HEK293 SMN2-luciferase splicing reporter, luminescence, 30-36 h; Potency, µM (titrated, usually from 46.1 µM), for the others: top-dose activity change, positive = activation, actives largely listed as activators; hit rate 2.8% among 210,000; AID 1458, 2008; note: % of control where 0% means no effect; nearly all actives have a fitted effect of over 55% in size
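HEK293 cells carry an SMN2 […]–luciferase reporter in which exon 7 inclusion puts luciferase in frame. Cells were plated 10-12 h before compound addition, then incubated 30-36 h at 37C. ONE-Glo luminescence was read; sodium butyrate at 4.5 mM final served as control.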
FLuc counter: qHTS profiling assay for firefly luciferase inhibitor/activator using purifed enzyme and Km concentrations of substrates (counterscreen for miR-21 project) | Luciferin 4-monooxygenase (Photinus pyralis), P08659 | purified FLuc, Km substrates, luminescence inhibition | hit rate 6.9% among 360,000 | Potency, µM (series often up to 57.5 µM), without a hit: at the highest dose activity change, negative = inhibition, usual class: inhibitors;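 note: plate controls were vehicle for no effect and reference inhibitor for full effect; nearly all actives have a fitted effect of over 55% in size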
Target sequence (P08659 whole entry, looked up): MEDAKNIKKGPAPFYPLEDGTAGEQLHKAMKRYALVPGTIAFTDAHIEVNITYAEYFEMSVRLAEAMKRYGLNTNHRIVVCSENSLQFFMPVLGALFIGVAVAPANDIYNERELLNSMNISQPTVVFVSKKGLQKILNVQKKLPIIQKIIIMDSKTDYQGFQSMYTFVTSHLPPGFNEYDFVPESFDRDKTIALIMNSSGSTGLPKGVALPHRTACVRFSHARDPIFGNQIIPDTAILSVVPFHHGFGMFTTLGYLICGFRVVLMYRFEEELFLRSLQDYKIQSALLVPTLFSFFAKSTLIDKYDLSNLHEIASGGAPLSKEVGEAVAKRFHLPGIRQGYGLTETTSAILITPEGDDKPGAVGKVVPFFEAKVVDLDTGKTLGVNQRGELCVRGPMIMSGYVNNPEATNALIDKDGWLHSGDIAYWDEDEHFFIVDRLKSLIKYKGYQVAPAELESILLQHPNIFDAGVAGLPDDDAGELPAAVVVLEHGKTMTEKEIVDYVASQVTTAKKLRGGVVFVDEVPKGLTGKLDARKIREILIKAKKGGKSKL
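Biochemical qHTS of compounds, final roughly 60 µM downward over six points, against 10 nM purified firefly luciferase using Km concentrations of substrates (10 uM D-luciferin, 10 uM ATP) in Tris acetate pH 7.5 buffer; luminescence output.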
p53 reactivation: qHTS assay for re-activators of p53 using a Luc reporter. Potency, µM (doses to about 92.2 µM), without a hit: top-dose activity change, positive = activation, hits mostly activators. AID 504706, 2011. hit rate 0.063% among 320,000. H1299 p53-A138V BP100-luciferase reporter, luminescence, 24 h; note: % of control where 0% means no effect; nearly all actives have a fitted effect of over 45% in size
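p53-null H1299 cells stably carrying temperature-sensitive p53-A138V and a BP100-luciferase reporter were pinned with compounds (4-point, 1:5 series) and held 24 hrs at 37 deg C. Luminescence was read 10 min after detection reagent.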
NPC1 promoter act: qHTS Assay for NPC1 Promoter Activators; Huh7 NPC1 promoter luciferase reporter, 24 h; Potency, µM (titrated, usually from 9.22 µM), for the others: top-dose activation, most hits filed as activators; hit rate 2.4% among 320,000; note: % of control where 0% means no effect; nearly all actives have a fitted effect of over 60% in size
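NPC1 promoter–luciferase Huh7 cells; 24 h compound; luminescence.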
ELG1 genotoxic: qHTS screen for small molecules that induce genotoxicity in human embryonic kidney (HEK293T) cells expressing luciferase-tagged ELG1; hit rate 1.3% among 330,000; AID 504466, 2011; Potency, µM (titrated, usually from 46 µM), inactives show top-dose activity change, positive = activation, usual class: activators; HEK293T ELG1-luciferase reporter, luminescence, 16 h; note: % of control where 0% means no effect; nearly all actives have a fitted effect of over 60% in size
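After overnight (16 hr) compound treatment at 37 °C, ELG1-luciferase HEK293T cells were lysed with ONE-Glo; luminescence quantified 30 min later at room temperature.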
Rab9 promoter act: qHTS Assay for Rab9 Promoter Activators; AID 485297, 2010; hit rate 2.8% among 320,000; Potency, µM (highest dose often 9.22 µM), for inactives: at the top dose activation, negative = inhibition, hits mostly activators; Huh7 Rab9 promoter-luciferase reporter, luminescence, 24 h; note: % of control where 0% means no effect; nearly all actives have a fitted effect of over 60% in size
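Rab9 promoter-driven luciferase in stably transfected Huh7 cells; 1500 cells/well rested 2 h, exposed to compound in DMSO for 24 h at 37 °C, 5% CO2. Luminescence read 10 min after adding luciferase reagent at ambient temperature.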
* hit, by the source's call; ? = inconclusive; . = no result given; [ ] = dose if it differs, or a comment. Compounds with a hit are over-represented: about 7.4% of the library has one in this group of screens. Calls come from the whole dose curve; as a rule, active = well fitted curve in the direction sought with a large enough effect; inconclusive = small, poorly fitted or top-dose-only effect, or another doubt; inactive = no such curve, though single readings can be large; an effect the other way counts as inactive or inconclusive. Potency is the fitted concentration of half-maximal effect.

SMILES | SMN2 splice up | FLuc counter | p53 reactivation | NPC1 promoter act | ELG1 genotoxic | Rab9 promoter act
COc1ccc(-c2coc3c2c(C)cc2oc(=O)cc(C)c23)cc1 | 2% | -15% | . | . | . | .
CN1CCc2c(sc3c2C(=O)NC(c2ccc(OC(=O)c4ccccc4)cc2)N3)C1 (stereo not given) | 16µM* | ? | . | . | . | .
CC(C)(C)NC(=O)C(=O)N/N=C/c1ccc(Br)cc1 | -3% | ? | -1% | 19% | 8% | 7%
O=C(N/N=C/c1cccc(O)c1)c1ccc(COc2cccc3cccnc23)cc1 | 12% | 17µM* | -1% | -14% | 15% | 2%
COC(=O)c1cnc(N2CCN(c3ccc(OC)cc3)CC2)c2ccccc12 | . | -10% | . | . | . | .
Cc1cc2c(=O)oc(-c3ccc(Br)cc3)nc2s1 | . | 1.9µM* | 6% | 27% | ? | 21%
COc1ccc(N2C(=O)c3cc4ccccc4cc3C2=O)cc1 | . | 0% | -2% | 23% | -1% | 1%
Cn1ccnc1SCC(=O)N1CCc2ccccc21 | . | 15µM* | ? | 2.2µM* | ? | 2.8µM*
Cc1cccc(/C=N\Nc2nnc(-c3ccccc3)c(=O)[nH]2)c1 | 29% | -1% | 0% | 1% | 10% | -8%
COc1cc(/C=N/NC(=O)c2cccs2)ccc1O | . | 11µM* | 20% | 29% | 21µM* | ?
O=C(c1ccccc1)c1ccc2nc(-c3ccco3)c(-c3ccco3)nc2c1 | 7% | 5.4µM* | 13% | 24% | 12% | ?
CCc1nn(CC(=O)NCCCN2CCN(CC)CC2)c(=O)c2cc3occc3n12 | 3% | 2% | 17% | 1% | 2% | 1%
CCOc1ccccc1C1CC(=O)NC(C)=C1C(=O)OCc1ccc(C)cc1 (stereo not given) | -22% | -9% | . | . | . | .
CC(C)C1O[C@H](/C=C\c2ccccc2)OCC1(C)C (stereo not given in full) | -11%[9.22 µM] | . | . | . | . | .
O=c1c(C=NCCCO)c(-c2ccccc2)[nH]n1-c1nc2ccccc2s1 | . | 15µM* | 8% | 0% | 11% | -12%
COc1ccc2c(c1)O[C@@H](c1cccc(C(F)(F)F)c1)[C@H](OC(=O)NC1CCCC1)C2=O | -4% | . | . | . | . | .
COC(=O)c1sc(NC(=O)c2ccoc2C)nc1C | 22µM* | ? | ? | 29% | ? | ?
S=C(NCCc1ccc(Cl)cc1)NC1CCCC1 | 14% | ? | 0% | 19% | -1% | 26%
Cc1ccc(C(=O)COC(=O)CNC(=O)c2ccccc2)s1 | . | -8% | 7% | -3% | -1% | -6%
O=C(Nc1cccc(-c2cnc3ccccc3n2)c1)C1CC(=O)N(c2ccccc2)C1 (stereo not given) | . | ? | 10% | 15% | -10% | -1%
COc1ccc(-n2c(C)cc(C(=O)Cn3nnc4ccccc4c3=O)c2C)cc1 | -3% | 12µM* | 17% | 23% | -2% | ?
COc1ccc(-n2nc(C(=O)N(C)c3cc(C)ccc3C)c3c4ccccc4n(C)c3c2=O)cc1Cl | -3% | -1% | . | . | . | .
Cc1ccc(C(=O)Nc2nnc(SCC(=O)N3CCCc4ccccc43)s2)cc1 | ? | 0.15µM* | 15% | ? | ? | 0.32µM*
CCn1ncc(C(=O)Nc2cccc(Cl)c2)c1C | 13µM* | 9.5µM* | ? | 3% | ? | ?
Cc1ccsc1C(=O)Nc1ccc(OCc2ccccc2)cc1 | . | 1.5µM* | ? | 1.6µM* | ? | 1.1µM*
O=C(N/N=C/c1ccc(OC(=O)c2ccc3c(c2)OCO3)cc1)c1cncc(Br)c1 | 5% | 2% | -12% | 23% | 5% | 13%
COc1ccc(NC(=O)Nc2cccc([N+](=O)[O-])c2)cc1Cl | -7% | 21µM* | ? | 1% | -2% | 16%

High-throughput results as filed in PubChem BioAssay.
